About 6,500 targets were measured; listed, in parts, are those with a hit and a random draw of the rest. About 2% of all pairs of compound and target were hits. Values without a mark were called inactive.
Compound: COC(=O)C#Cc1ccccc1 [methyl 3-phenylpropiolate]
Assay: log2 ratio of iodoacetamide-alkyne labeling of the cysteine site, DMSO over compound (competition); higher = stronger covalent engagement of the cysteine by the compound, active = 1 or more
Settings: 500 µM; treatment time 1 h; system: HEK293T cell lysate
In short: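 The log2 competition ratio per cysteine is defined as mean reporter intensity in control channels over mean reporter intensity in compound channels. Lysate from HEK293T cells (2 mg/mL) received electrophile (500 µM) or vehicle for 1 h at ambient temperature, followed by iodoacetamide alkyne for 1 h. Samples were clicked to sCIP-TMT reagents, pooled, trypsin-digested overnight at 37 °C, streptavidin-enriched, acid-eluted and run on Orbitrap Eclipse LC-MS/MS with FAIMS, with quantification in FragPipe. Three replicates with duplicate channels were used, and any cysteine quantified in only one replicate was excluded.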

Chain of UniProt P09874 (P09874 whole entry, looked up): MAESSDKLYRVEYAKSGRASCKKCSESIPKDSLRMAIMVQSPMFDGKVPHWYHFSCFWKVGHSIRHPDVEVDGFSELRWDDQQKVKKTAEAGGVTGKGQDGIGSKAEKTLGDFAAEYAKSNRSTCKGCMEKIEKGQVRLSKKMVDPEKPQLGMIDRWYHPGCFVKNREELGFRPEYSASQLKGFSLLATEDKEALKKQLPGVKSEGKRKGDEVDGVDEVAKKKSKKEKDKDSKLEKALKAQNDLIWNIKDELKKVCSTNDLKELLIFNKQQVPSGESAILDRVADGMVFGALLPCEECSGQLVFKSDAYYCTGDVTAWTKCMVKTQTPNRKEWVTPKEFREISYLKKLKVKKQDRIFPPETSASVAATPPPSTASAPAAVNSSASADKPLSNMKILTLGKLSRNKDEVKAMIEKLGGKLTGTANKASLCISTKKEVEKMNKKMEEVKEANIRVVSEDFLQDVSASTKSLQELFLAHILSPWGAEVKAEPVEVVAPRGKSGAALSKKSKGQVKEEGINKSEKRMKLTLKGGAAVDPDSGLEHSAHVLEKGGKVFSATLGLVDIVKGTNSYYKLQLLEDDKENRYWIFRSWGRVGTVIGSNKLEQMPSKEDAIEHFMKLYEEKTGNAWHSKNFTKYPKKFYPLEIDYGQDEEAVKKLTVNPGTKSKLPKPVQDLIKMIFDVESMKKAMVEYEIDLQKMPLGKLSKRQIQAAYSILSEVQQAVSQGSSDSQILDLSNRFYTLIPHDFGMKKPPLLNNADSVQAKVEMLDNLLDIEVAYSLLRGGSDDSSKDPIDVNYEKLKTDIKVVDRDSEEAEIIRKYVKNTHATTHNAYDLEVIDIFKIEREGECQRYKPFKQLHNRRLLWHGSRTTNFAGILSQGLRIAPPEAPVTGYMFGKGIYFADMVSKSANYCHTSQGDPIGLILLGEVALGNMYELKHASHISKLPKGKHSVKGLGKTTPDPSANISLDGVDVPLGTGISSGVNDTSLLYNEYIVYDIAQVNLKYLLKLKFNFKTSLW
Chain of UniProt P14923 (P14923 whole entry, looked up): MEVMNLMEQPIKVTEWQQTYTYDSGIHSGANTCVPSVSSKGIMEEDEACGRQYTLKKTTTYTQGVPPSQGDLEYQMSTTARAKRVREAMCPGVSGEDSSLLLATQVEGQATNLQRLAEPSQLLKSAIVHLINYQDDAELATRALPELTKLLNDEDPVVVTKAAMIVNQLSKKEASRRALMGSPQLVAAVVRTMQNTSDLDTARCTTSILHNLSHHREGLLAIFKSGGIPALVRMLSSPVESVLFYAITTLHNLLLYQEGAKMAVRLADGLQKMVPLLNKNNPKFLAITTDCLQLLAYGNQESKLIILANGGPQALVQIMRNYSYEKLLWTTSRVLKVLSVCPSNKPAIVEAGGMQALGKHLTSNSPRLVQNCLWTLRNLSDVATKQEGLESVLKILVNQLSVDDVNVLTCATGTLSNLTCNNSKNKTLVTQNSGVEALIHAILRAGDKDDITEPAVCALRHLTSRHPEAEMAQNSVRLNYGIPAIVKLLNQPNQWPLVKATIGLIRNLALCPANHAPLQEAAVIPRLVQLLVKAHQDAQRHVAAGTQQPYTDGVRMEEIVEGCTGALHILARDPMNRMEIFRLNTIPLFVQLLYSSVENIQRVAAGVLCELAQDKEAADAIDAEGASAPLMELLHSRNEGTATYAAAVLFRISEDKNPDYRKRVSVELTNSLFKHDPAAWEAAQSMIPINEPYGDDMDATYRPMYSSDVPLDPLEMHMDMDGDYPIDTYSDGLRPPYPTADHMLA
Chain of UniProt P18085 (P18085 whole entry, looked up): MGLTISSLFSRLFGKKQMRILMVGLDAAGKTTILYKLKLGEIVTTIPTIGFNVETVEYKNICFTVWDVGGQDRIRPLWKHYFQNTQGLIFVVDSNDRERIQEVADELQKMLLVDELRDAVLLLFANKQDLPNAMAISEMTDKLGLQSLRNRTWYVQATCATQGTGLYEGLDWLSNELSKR
Chain of UniProt P48643 (P48643 whole entry, looked up): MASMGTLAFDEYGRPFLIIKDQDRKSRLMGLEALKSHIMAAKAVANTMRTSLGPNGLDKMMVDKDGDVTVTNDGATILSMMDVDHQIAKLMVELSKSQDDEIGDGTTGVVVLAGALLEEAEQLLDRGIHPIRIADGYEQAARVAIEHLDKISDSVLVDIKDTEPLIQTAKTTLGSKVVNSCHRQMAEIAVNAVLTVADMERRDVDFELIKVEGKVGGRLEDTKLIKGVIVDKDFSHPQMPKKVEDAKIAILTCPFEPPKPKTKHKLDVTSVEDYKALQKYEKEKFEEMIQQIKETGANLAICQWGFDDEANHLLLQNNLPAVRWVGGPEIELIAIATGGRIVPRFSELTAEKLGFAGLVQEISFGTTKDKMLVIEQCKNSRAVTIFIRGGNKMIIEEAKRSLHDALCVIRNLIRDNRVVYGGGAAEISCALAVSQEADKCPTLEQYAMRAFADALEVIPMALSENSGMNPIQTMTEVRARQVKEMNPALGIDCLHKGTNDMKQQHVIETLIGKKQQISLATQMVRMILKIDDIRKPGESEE
Chain of UniProt P34949 (P34949 whole entry, looked up): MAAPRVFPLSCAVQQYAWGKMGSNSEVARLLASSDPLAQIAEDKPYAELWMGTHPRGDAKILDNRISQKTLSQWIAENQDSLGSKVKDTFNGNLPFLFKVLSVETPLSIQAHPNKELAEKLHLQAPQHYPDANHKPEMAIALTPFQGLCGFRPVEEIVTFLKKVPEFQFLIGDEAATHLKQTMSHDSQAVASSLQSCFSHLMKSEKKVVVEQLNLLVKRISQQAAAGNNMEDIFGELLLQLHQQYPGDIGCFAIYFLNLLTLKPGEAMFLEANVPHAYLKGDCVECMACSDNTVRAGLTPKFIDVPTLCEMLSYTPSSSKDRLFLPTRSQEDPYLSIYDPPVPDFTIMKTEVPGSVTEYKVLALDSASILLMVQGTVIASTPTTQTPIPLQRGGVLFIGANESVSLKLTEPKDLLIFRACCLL
Chain of UniProt P12277 (P12277 whole entry): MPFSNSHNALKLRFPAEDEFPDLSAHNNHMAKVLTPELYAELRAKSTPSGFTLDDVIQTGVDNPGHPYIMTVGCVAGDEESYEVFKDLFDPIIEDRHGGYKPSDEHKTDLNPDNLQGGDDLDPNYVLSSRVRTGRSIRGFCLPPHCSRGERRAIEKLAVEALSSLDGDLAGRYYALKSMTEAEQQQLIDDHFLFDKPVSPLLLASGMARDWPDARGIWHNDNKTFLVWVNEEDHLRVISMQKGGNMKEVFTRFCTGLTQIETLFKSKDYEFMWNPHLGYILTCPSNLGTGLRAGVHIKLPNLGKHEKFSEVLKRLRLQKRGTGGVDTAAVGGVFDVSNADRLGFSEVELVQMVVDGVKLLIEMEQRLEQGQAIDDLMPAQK
Chain of UniProt P30153 (P30153 whole entry, looked up): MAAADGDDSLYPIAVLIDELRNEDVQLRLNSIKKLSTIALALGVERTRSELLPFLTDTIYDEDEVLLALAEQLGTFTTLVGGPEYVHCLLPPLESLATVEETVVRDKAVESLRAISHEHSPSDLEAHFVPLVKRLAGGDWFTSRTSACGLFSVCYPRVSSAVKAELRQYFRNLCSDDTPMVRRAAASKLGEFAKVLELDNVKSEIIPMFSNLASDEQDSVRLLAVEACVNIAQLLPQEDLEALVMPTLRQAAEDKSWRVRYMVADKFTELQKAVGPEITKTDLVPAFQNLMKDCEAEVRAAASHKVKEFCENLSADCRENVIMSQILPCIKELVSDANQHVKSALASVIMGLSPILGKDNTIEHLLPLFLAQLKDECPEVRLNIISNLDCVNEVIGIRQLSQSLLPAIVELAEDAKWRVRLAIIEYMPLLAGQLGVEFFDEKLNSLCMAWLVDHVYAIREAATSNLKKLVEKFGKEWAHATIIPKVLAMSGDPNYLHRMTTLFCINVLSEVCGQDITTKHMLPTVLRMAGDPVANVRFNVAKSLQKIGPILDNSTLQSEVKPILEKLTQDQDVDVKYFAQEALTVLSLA
Chain of UniProt P52597 (P52597 whole entry, looked up): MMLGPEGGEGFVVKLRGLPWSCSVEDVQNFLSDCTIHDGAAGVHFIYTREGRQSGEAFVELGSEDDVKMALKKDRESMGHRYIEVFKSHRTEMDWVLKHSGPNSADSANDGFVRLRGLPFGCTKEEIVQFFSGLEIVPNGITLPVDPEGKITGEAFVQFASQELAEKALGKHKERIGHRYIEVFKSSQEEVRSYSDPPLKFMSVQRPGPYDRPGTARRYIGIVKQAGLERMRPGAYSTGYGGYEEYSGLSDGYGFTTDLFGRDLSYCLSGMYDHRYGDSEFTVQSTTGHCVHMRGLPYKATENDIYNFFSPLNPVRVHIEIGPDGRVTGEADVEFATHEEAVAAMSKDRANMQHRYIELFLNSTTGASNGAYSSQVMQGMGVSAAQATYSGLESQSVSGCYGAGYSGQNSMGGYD
Chain of UniProt P40926 (P40926 whole entry, looked up): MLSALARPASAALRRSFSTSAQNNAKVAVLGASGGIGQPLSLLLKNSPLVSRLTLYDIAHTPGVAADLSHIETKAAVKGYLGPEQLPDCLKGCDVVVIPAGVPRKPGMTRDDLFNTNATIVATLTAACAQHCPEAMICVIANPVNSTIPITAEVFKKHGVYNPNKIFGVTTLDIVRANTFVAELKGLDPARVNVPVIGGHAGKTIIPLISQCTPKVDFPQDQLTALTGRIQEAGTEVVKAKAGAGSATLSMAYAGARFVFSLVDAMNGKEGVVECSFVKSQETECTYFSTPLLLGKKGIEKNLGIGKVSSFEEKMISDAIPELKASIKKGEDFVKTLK

Target | log2 ratio of iodoacetamide-alkyne labeling
UniProt O96017_C385 | 0.227
UniProt P25705_C244 | 0.205
CKB C283 (UniProt P12277) | 0.217
RPL10 C195 (UniProt P27635) | 0.694
UniProt P26367_C94 | 0.097
CCT5 C377 (UniProt P48643) | 0.18
MPI C289 (UniProt P34949) | -0.0268
MAP1B C1814 (UniProt P46821) | 0.438
PARP1 C429 (UniProt P09874) | 0.192
JUP C90 (UniProt P14923) | 0.305
ARF4 C62 (UniProt P18085) | -0.015
HNRNPF C290 (UniProt P52597) | 0.0362
PPP2R1A C377 (UniProt P30153) | 0.919
MAP1B C2065 (UniProt P46821) | 0.623
MDH2 C128 (UniProt P40926) | -0.335
